# OTUD3 block: inhibitors of human OTUD3 deubiquitinase; purified OTUD3, Ub-rhodamine fluorescence, 2 h; inhibition, % at 25 µM; actives 0.7% (n = 47,000)
# USP30 block: inhibitors of human USP30 deubiquitinase; AID 1645860, 2021; actives 5.3% (n = 47,000); inhibition, % at 25 µM; purified USP30, Ub-rhodamine cleavage fluorescence
# USP10 inh: inhibitors of human USP10 deubiquitinase | AID 1645856, 2021 | purified USP10, Ub-rhodamine fluorescence, 60 min | inhibition, % at 20 µM | actives 1.1% (n = 47,000) | Ubiquitin carboxyl-terminal hydrolase 10 (Homo sapiens), Q14694
# USP8 block: inhibitors of human USP8 deubiquitinase; actives 4.2% (n = 47,000); purified USP8, Ub-rhodamine cleavage fluorescence, 30 min; inhibition, % at 20 µM
# USP28 inh: inhibitors of human USP28 deubiquitinase; Ubiquitin carboxyl-terminal hydrolase 28 (Homo sapiens), Q96RU2; purified USP28, Ub-rhodamine cleavage fluorescence, 30 min; inhibition, % at 25 µM; actives 3% (n = 47,000)
# USP17 inh: inhibitors of human USP17 deubiquitinase; Ubiquitin carboxyl-terminal hydrolase 17-like protein 5 (Homo sapiens), A8MUK1; inhibition, % at 50 µM; actives 6.5% (n = 47,000); AID 1645855, 2021; purified USP17, Ub-rhodamine cleavage fluorescence, 3 h
# Target sequence (A8MUK1 whole entry, looked up): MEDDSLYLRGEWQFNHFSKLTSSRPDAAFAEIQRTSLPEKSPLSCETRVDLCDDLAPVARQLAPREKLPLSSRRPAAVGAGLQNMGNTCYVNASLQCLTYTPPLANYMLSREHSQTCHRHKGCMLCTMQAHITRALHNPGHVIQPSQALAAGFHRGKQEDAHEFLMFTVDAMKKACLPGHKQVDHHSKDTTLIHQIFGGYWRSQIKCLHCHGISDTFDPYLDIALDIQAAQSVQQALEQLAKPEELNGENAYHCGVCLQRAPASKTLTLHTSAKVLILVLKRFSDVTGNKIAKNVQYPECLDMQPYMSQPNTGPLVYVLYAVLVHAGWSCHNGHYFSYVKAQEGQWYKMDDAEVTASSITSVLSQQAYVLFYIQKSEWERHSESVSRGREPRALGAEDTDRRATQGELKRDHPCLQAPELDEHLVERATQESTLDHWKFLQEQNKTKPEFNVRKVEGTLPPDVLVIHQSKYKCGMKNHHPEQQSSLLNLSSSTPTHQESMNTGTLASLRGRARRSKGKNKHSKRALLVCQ
# An asterisk follows results filed as active; nt = no result shown. The list is not random: actives were taken first. Their share in the collection is about 13%. Rule as the data show it: active = inhibition above about 30%; inactive = the rest.
SMILES,OTUD3 block,USP30 block,USP10 inh,USP8 block,USP28 inh,USP17 inh
Clc1ccc2oc3c(N4CCCC4)ncnc3c2c1,1,6,1,-1,0,0
NS(=O)(=O)c1cc(C(=O)OCC(=O)NC2CCCc3ccccc32)ccc1Cl (centres undefined),-1,32*,6,2,13,55*
COc1ccc(NC(=O)CCc2nc3ccccc3c(=O)[nH]2)cc1,3,-46,-3,-26,-13,-22
CCc1ccc(OCC(=O)NCc2csc(-c3ccc(OC)cc3)n2)cc1,-1,-3,11,-8,0,-14
COc1ccc(NC(=O)Cn2cc(C(=O)c3ccccc3)c(=O)c3cc4c(cc32)OCCO4)cc1OC,-4,-20,0,0,-10,23
NC(=O)C1(N2CCCCC2)CCN(CC(=O)Nc2cc(Cl)ccc2Cl)CC1,20,30*,-4,15,6,12
Cc1cc(=O)oc2c(C)c(OCC(=O)NCc3ccccn3)ccc12,-1,3,-1,-13,-7,-3
COc1ccc(Cl)cc1NC(=O)Cn1c(=O)n(CCC(=O)N2CCc3ccccc3C2)c(=O)c2ccccc21,16,36*,5,34*,5,25
CCCOc1cccc(C(=O)Oc2ccc(-n3cnnn3)cc2)c1,14,27,6,16,10,8
COc1ccccc1CN1CCC([C@@H]2C[C@H](C(F)(F)F)n3ncnc3N2)CC1,5,31*,1,15,8,11
FC(F)(F)c1cnc(N2CCC(c3ncn[nH]3)CC2)c(Cl)c1,4,19,-1,3,43*,0
O=C(Nc1cccc([N+](=O)[O-])c1)Nc1ccc2snnc2c1,-1,-16,56*,95*,6,-5
Cc1ccn2c(=O)cc(COc3cccc(NC(=O)Nc4ccc(F)cc4)c3)nc2c1,1,-36,-11,21,1,38*
COCCN1C(=O)C[C@@H]2[C@H]1CCN2C(=O)c1cncc(C)c1,15,31*,3,-48,16,7
Cc1cccc(NC(=O)Cn2cc(C(=O)N3CCOCC3)c(=O)c3ccc(C)nc32)c1,-2,-79,-9,35*,-17,-3
COCCCn1c(C(=O)Nc2ccccc2OC)cc2c(=O)n3ccccc3nc21,5,35*,4,-4,7,77*
COc1cccc(NC(=O)N2CCCCCC2c2cccs2)c1 (centres undefined),-5,-6,0,-15,-13,-5
O=C(Nc1ccccc1F)c1oc(=O)c2ccccc2c1-c1ccccc1,-15,-4,3,-1,-20,-10
COCCCn1c(SCCc2ccccc2)nc2cc(OC)c(OC)cc2c1=N,8,3,9,3,-7,43*
CCOc1ccc(C(=O)Cn2c(=O)n(CC3CCCO3)c(=O)c3cc(OC)c(OC)cc32)cc1Cl (centres undefined),10,13,-4,-1,6,71*
O=C(CCCCn1c(=O)c2ccccc2n(CC(=O)Nc2ccc(F)cc2)c1=O)NCCc1ccccc1,15,26,15,19,9,47*
COc1cccc(CN(C)C(=O)CC(c2ccccc2)c2ccccc2)c1,23,41*,12,22,25,nt
O=C(Nc1ccc(F)cc1F)Nc1nccn(-c2cccc(F)c2)c1=O,0,4,6,-2,-2,12
CNc1nc2c(c(=O)n1Cc1ccccc1)CN(C(=O)c1ccc(CN)cc1)CC2,0,25,-1,0,2,59*
Cc1cccc(NC(=O)c2cnc(N3CCCCC3)c3ccccc23)n1,-16,-24,-3,36*,21,10
SMILES,OTUD3 block,USP30 block,USP10 inh,USP8 block,USP28 inh,USP17 inh
COc1ccccc1C(=O)NCc1nc2ccccc2n1Cc1cc(C)ccc1C,-3,71*,5,-3,-7,67*
COc1cccc(C(=O)Nc2nonc2-c2ccc(C(C)C)cc2)c1,16,29,18,44*,13,15
Cc1cccn2c(=O)c3cc(C#N)c(=O)n(-c4cccc(C(F)(F)F)c4)c3nc12,-52,-387,-8,-2,-69,-88
CC(C)=CCc1c(O)cc2c(c1C)OC(=O)c1c(C)c(Cl)c(O)c(CO)c1O2,21,39*,48*,10,49*,37*
COc1ccc(NC(=O)CN2CCN(c3ccc(C(C)=O)cc3)CC2)cc1S(=O)(=O)N1CCCCC1,0,54*,1,6,10,36*
COc1ccc(NC(=O)Cc2nc(-c3cccc(Cl)c3)no2)cc1,-19,-29,4,-8,-21,-24
Cc1noc([C@@H]2C[C@H]3CN(Cc4ccc(F)c(F)c4)C[C@H]3O2)n1,-2,6,2,-132,0,-28
Cc1cc(C(=O)N2CC[C@@H]3CN(Cc4ccc(Cl)cc4)S(=O)(=O)[C@@H]3CC2)no1,-9,-29,-1,-13,-9,-18
O=S(=O)(Nc1cc(S(=O)(=O)N2CCCCC2)ccc1O)c1ccc2c(c1)OCCCO2,4,0,7,83*,11,34*
COc1ccccc1CNC(=O)C1CCCN(S(=O)(=O)Cc2ccc(Cl)cc2)C1 (centres undefined),20,30*,10,26,17,16
Cc1nn(-c2ccccc2)c2c1C(c1cccnc1)c1c(ncn3nc(-c4cccc5ccccc45)nc13)O2 (centres undefined),11,24,8,16,9,16
CC[C@H](C)[C@H](NC(=O)[C@H]([C@@H](C)CC)N(C)C(C)=O)C(=O)N[C@H](C(=O)N[C@@H](CC(C)C)C(=O)C1(C)CO1)[C@@H](C)O (some centres undefined),31*,22,9,57*,43*,43*
CN(C(=O)Cn1cccc(S(=O)(=O)N2CCCC2)c1=O)c1ccccc1,-21,-68,-14,-28,-40,-30
Cc1ccc(C2=NC3(CCN(C(=O)Nc4ccccc4)CC3)NC2=O)cc1,2,-4,4,-5,-12,-5
O=C(c1ccc([N+](=O)[O-])cc1)N(CC1CCCO1)C1CCSC1 (centres undefined),12,12,0,-78,5,-2
CCC(=O)Oc1ccc(-n2nnnc2C2(Nc3ccc(NC(C)=O)cc3)CCCCC2)cc1,7,5,1,5,9,-6
CCCCNC(=O)c1cc2c(=O)n3ccccc3nc2n1CCCOC,0,3,-2,-4,-3,2

# Compound activity (PubChem BioAssay)
